# From PubChem
# An excerpt weighted towards active compounds, which were near 10% of everything screened.
# Pf growth 96h: inhibits malaria parasite growth, 96 h; Potency, µM (series often up to 28.7 µM), for the others: top-dose activity change, negative = inhibition, usual class: inhibitors; hit rate 6.9% among 320,000; P. falciparum luciferase reporter growth, 96 h; active = well fitted inhibition curve with a large enough effect; inconclusive = small, poorly fitted or top-dose-only effect, or another doubt; inactive = no such curve, though single readings can be large or run the other way; note: % is set by controls: 0 for no effect and ±100 for the full control effect
#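 Delayed-death screen, second-generation endpoint: infected erythrocytes, 2% hematocrit, 0.05% parasitemia final; 96 hours at 37 C, 5% CO2; luciferase detection reagent; luminescence decrease equals reduced growth.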
# Pf growth 48h: inhibits P. falciparum growth in the first generation, 48 h. P. falciparum luciferase growth in erythrocytes, 48 h. Potency, µM (doses to about 28.7 µM), inactives show at the top dose activity change, negative = inhibition, usual class: inhibitors. hit rate 5.9% among 310,000; active = well fitted inhibition curve with a large enough effect; inconclusive = small, poorly fitted or top-dose-only effect, or another doubt; inactive = no such curve, though single readings can be large or run the other way; note: % is set by controls: 0 for no effect and ±100 for the full control effect
#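 First compound was added to culture medium, then infected red cells at 0.1% parasitemia and 2% hematocrit (final). After incubation at 37 C under 5% CO2, luciferase detection reagent was dispensed and light output recorded.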
# SARS PLP yeast: inhibitors of SARS-CoV papain-like protease in yeast; S. cerevisiae expressing SARS-CoV PLpro, growth rescue; Potency, µM (highest dose often 32.9 µM), inactives show at the top dose activity, positive = growth rescue, usual class: activators; hit rate 0.19% among 330,000; AID 485353; note: 0% is about no effect; nearly all actives have a fitted effect of over 55% in size
# NS1 function inh: blocks influenza NS1 protein function | Potency, µM (titrated, usually from 46.1 µM), inactives show at the highest dose activity, positive = more growth | hit rate 0.4% among 270,000 | AID 2326; note: actives are rising curves; nearly all actives have a fitted effect of over 50% in size
#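 Growth recovery, yeast-based: influenza A NS1 expressed in S. cerevisiae causes slow growth, and suppressors are detected by OD600. The parent strain without NS1 is used as positive control.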
# Starred values were filed as active, the others as inactive; u = inconclusive; x = no result shown. Unless noted, calls come from the whole dose curve. Potency is the fitted concentration of half-maximal effect.
SMILES,Pf growth 96h,Pf growth 48h,SARS PLP yeast,NS1 function inh
O=[N+]([O-])c1cc(S(=O)(=O)N2CCCCC2)ccc1NCCCN1CCOCC1,1.5µM*,u,-4%,x
Cc1ccccc1CC(=O)NCCN1CCOCC1,u,7%,4%,14%
C[C@H](CO)N1C[C@H](C)[C@@H](CN(C)C(=O)NC2CCCCC2)Oc2c(NC(=O)Cc3ccccc3)cccc2C1=O,x,x,5%,x
CCC1=C(OC(=O)N(CC)CC)N2C(=O)OC(=NCCc3c[nH]c4ccccc34)[C@]2(C)[C@H]2C1=CC[C@H]1C(=O)N(CC(=O)OC)C(=O)[C@H]12,15µM*,9.3µM*,-2%,-3%
CCOC(=O)c1cnc2c(C(F)(F)F)cccc2c1NCCCN1CCOCC1,222%,5.2µM*,-6%,8%
O=c1ccc(N=Nc2ccccc2)ccc1O,13µM*,10µM*,-7%,-99%
CN(Cc1ccco1)C(=O)Cn1ncc2c([nH]c3ccccc32)c1=O,9.3µM*,-8%,5%,-3%
CCO[C@H]1OC(C(=O)NCc2nc3ccccc3[nH]2)=C[C@@H](C2CCCCC2)[C@@H]1CCCO,9.3µM*,u,0%,-10%
CC1CCCCC1NC(=O)CCS(=O)(=O)c1cc2c(cc1Cl)NC(=O)CO2 (stereo unspecified),-5%,5%,-1%,14%
COCCNc1nnc(SCC(=O)Nc2sc3c(c2C(=O)c2ccccc2)CCCC3)s1,9.3µM*,u,-41%,6%
Cc1nc2nc(SCC(=O)NCCCN3CCOCC3)nn2c(C)c1Cc1ccccc1,3.3µM*,u,-2%,x
COc1cccc(OC)c1C(=O)NC(=S)Nc1ccc2c(c1)OCCO2,u,4.1µM*,-2%,-6%
Cc1ccc(NC(=O)COC(=O)c2ccc3c(c2)OCO3)c(C)c1,56%,42%,0%,-1%
O=C(NCc1ccccc1)c1csc(-c2cccnc2)n1,31%,9.3µM*,-6%,-11%
CCC(C)C(NC(=O)CCC(=O)OCC(=O)[C@@]1(O)CCC2[C@@H]3CCC4=CC(=O)C=C[C@]4(C)C3[C@@H](O)C[C@@]21C)C(=O)O (stereo partly specified),u,3.7µM*,-1%,8%
C/C(=N\NC(=O)c1cccc(F)c1)c1ccc(Br)s1,3.7µM*,u,1%,-14%
C#C[C@]1(O)CC[C@H]2[C@H]3[C@H](CC[C@@]21C)C1=C(CC(=O)CC1)C[C@@H]3C,-26%,-5%,x,x
O=C(N/N=C/c1ccncc1)c1cc(Br)ccc1OCc1ccccc1,2.9µM*,u,0%,5%
FC(F)(F)c1cccc(CNC(=S)Nc2ccccc2)c1,u,u,1%,-1%
CCOC(=O)N1CCC(n2c(SCC(=O)NCc3ccco3)nc3ccsc3c2=O)CC1,u,13µM*,-1%,-6%
O=C1c2ccccc2[C@@H]2C[C@@H](O)[C@H](Nc3cccc(Cl)n3)CCN12,x,x,1%,x
CCCc1nc(SCC(=O)Nc2nnc(CC)s2)c2c(=O)n(C)c(=O)n(C)c2n1,7%,3%,-4%,-2%
O=C(Cn1c(=O)n(Cc2ccc3c(c2)OCO3)c(=O)c2ccccc21)N1CCCc2ccccc21,x,10µM*,-5%,-16%
O=C(Nc1ccnn1C1CCN(Cc2ccc(O)c(Cl)c2)CC1)C1CCCC1,u,2.1µM*,2%,0%
Cc1cccc2sc(NC(=O)c3ccc(OCC4CCCO4)cc3)nc12 (stereo unspecified),-16%,u,0%,2%
SMILES,Pf growth 96h,Pf growth 48h,SARS PLP yeast,NS1 function inh
Cc1ccc(CSc2nc3c(c(=O)[nH]c(=O)n3C)n2CCC(C)C)cc1,2.9µM*,x,5%,5%
Cc1cc(F)ccc1S(=O)(=O)Nc1ccccc1C(=O)Nc1ccccc1-c1nc2ccccc2[nH]1,1.9µM*,9.3µM*,-4%,17%
Cc1cccc(OCC(=O)Nc2cc(S(=O)(=O)N3CCOCC3)ccc2N2CCCC2)c1C,7.4µM*,4.1µM*,-2%,x
Cc1ccc(S(=O)(=O)N2CCCC2C(=O)Nc2cc(C)on2)cc1 (stereo unspecified),26%,4.7µM*,-6%,-3%
O=C(CCc1ccccc1)N=C1SC2CS(=O)(=O)CC2N1Cc1ccc(F)cc1 (stereo unspecified),43%,0%,0%,-11%
CCOC(=O)Cc1nnc(Nc2ccc(C)cc2C)c2ccccc12,4.7µM*,2%,20%,12%
Cc1cc(C)n(CCNS(=O)(=O)c2ccc(C)c(C)c2)n1,0%,3%,-1%,-5%
